Measured values as given in the supplement of paper PMC8728848.
About 410 targets per protein were measured; listed, in parts, are those with the strongest signals and a random draw of the rest.

Tests used:
Experiment in all cases: glycan array binding signal (z-score within array); higher = stronger binding
Conditions in all cases: glycan notation: IUPAC condensed, linker removed
[1] = molecular target: Fuc(a1-2)Gal(b1-4)GlcNAc(b1-3)[Fuc(a1-3)[Gal(b1-4)]GlcNAc(b1-6)]Gal(b1-4)Glc
Method in brief: (§1)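 Glycan array data were curated from 3228 arrays in the Consortium for Functional Glycomics database and kept only where the protein sequence was available. Glycan names were converted to IUPAC-condensed notation, and columns mapping to the same glycan were averaged. The binding signal is a within-array Z-score, averaged across arrays of the same protein sequence at different concentrations or buffers and across linkers. Negative Z-scores can be read as non-binding.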

[2] = molecular target: Fuc(a1-2)[Gal(a1-3)]Gal(b1-3)GlcNAc(b1-3)GalNAc
Method in brief: as §1

[3] = molecular target: Fuc(a1-2)[GalNAc(a1-3)]Gal(b1-3)GalNAc(b1-3)Gal(a1-4)Gal(b1-4)Glc
Method in brief: as §1

[4] = molecular target: Fuc(a1-2)[GalNAc(a1-3)]Gal(b1-3)GlcNAc(b1-6)GalNAc
Method in brief: as §1

[5] = molecular target: Fuc(a1-2)[GalNAc(a1-3)]Gal(b1-4)GlcNAc(b1-2)Man(a1-3)[Fuc(a1-2)[GalNAc(a1-3)]Gal(b1-4)GlcNAc(b1-2)Man(a1-6)]Man(b1-4)GlcNAc(b1-4)GlcNAc
Method in brief: as §1

[6] = molecular target: Fuc(a1-2)[GalNAc(a1-3)]Gal(b1-4)GlcNAc(b1-2)Man(a1-3)[Fuc(a1-2)[GalNAc(a1-3)]Gal(b1-4)GlcNAc(b1-2)Man(a1-6)]Man(b1-4)GlcNAc(b1-4)[Fuc(a1-6)]GlcNAc
Method in brief: as §1

[7] = molecular target: Fuc(a1-3)[Gal(b1-4)]GlcNAc(b1-2)Man(a1-3)[Fuc(a1-3)[Gal(b1-4)]GlcNAc(b1-2)Man(a1-6)]Man(b1-4)GlcNAc(b1-4)GlcNAc
Method in brief: as §1

Fuc(a1-4)GlcNAc = molecular target: Fuc(a1-4)GlcNAc
Method in brief: as §1

Gal(a1-2)Gal = molecular target: Gal(a1-2)Gal
Method in brief: as §1

Gal(a1-3)Gal = molecular target: Gal(a1-3)Gal
Method in brief: as §1

[8] = molecular target: Gal(a1-3)Gal(b1-3)GlcNAc(b1-6)GalNAc
Method in brief: as §1

[9] = molecular target: Gal(a1-3)Gal(b1-4)GlcNAc(b1-2)Man(a1-3)[Gal(a1-3)Gal(b1-4)GlcNAc(b1-2)Man(a1-6)]Man(b1-4)GlcNAc(b1-4)GlcNAc
Method in brief: as §1

[10] = molecular target: Gal(a1-3)Gal(b1-4)[Fuc(a1-3)]GlcNAc
Method in brief: as §1

[11] = molecular target: Gal(a1-3)Gal(b1-4)[Fuc(a1-3)]GlcNAc(b1-2)Man(a1-3)[Gal(a1-3)Gal(b1-4)[Fuc(a1-3)]GlcNAc(b1-2)Man(a1-6)]Man(b1-4)GlcNAc(b1-4)GlcNAc
Method in brief: as §1

Gal(a1-3)GalNAc = molecular target: Gal(a1-3)GalNAc
Method in brief: as §1

[12] = molecular target: Gal(a1-3)[Gal(a1-4)]Gal(b1-4)GlcNAc
Method in brief: as §1

[13] = molecular target: Gal(a1-4)Gal(b1-3)GlcNAc(b1-2)Man(a1-3)[Gal(a1-4)Gal(b1-3)GlcNAc(b1-2)Man(a1-6)]Man(b1-4)GlcNAc(b1-4)GlcNAc
Method in brief: as §1

Gal(b1-3)Gal = molecular target: Gal(b1-3)Gal
Method in brief: as §1

[14] = molecular target: Gal(b1-3)GalNAc(a1-3)[Fuc(a1-2)]Gal(b1-4)GlcNAc
Method in brief: as §1

[15] = molecular target: Gal(b1-3)GlcNAc(b1-2)[Gal(b1-3)GlcNAc(b1-6)]Man(a1-6)[Gal(b1-3)GlcNAc(b1-2)Man(a1-3)]Man(b1-4)GlcNAc(b1-4)GlcNAc
Method in brief: as §1

[16] = molecular target: Gal(b1-3)GlcNAc(b1-3)Gal(b1-4)GlcNAc(b1-2)Man(a1-3)[Gal(b1-3)GlcNAc(b1-3)Gal(b1-4)GlcNAc(b1-2)Man(a1-6)]Man(b1-4)GlcNAc(b1-4)GlcNAc
Method in brief: as §1

[17] = molecular target: Gal(b1-3)[Fuc(a1-4)]GlcNAc(b1-6)GalNAc
Method in brief: as §1

[18] = molecular target: Gal(b1-4)GlcNAc(b1-2)Man(a1-3)[Gal(b1-4)GlcNAc(b1-2)Man(a1-6)]Man(b1-4)GlcNAc(b1-4)GlcNAc
Method in brief: as §1

[19] = molecular target: Gal(b1-4)GlcNAc(b1-2)Man(a1-3)[Gal(b1-4)GlcNAc(b1-2)Man(a1-6)][Gal(b1-4)GlcNAc(b1-4)]Man(b1-4)GlcNAc(b1-4)[Fuc(a1-6)]GlcNAc
Method in brief: as §1

[20] = molecular target: Gal(b1-4)GlcNAc(b1-2)[Gal(b1-4)GlcNAc(b1-6)]Man(a1-6)[Gal(b1-4)GlcNAc(b1-2)Man(a1-3)]Man(b1-4)GlcNAc(b1-4)[Fuc(a1-6)]GlcNAc
Method in brief: as §1

[21] = molecular target: Gal(b1-4)GlcNAc(b1-3)Gal(b1-3)GlcNAc
Method in brief: as §1

[22] = molecular target: Gal(b1-4)GlcNAc(b1-3)Gal(b1-4)GlcNAc(b1-2)Man(a1-3)[Gal(b1-4)GlcNAc(b1-3)Gal(b1-4)GlcNAc(b1-2)Man(a1-6)]Man(b1-4)GlcNAc(b1-4)GlcNAc
Method in brief: as §1

[23] = molecular target: Gal(b1-4)GlcNAc(b1-3)Gal(b1-4)GlcNAc(b1-3)Gal(b1-4)GlcNAc
Method in brief: as §1

[24] = molecular target: Gal(b1-4)GlcNAc(b1-3)Gal(b1-4)GlcNAc(b1-3)Gal(b1-4)GlcNAc(b1-2)Man(a1-3)[Gal(b1-4)GlcNAc(b1-3)Gal(b1-4)GlcNAc(b1-3)Gal(b1-4)GlcNAc(b1-2)Man(a1-6)]Man(b1-4)GlcNAc(b1-4)GlcNAc
Method in brief: as §1

[25] = molecular target: Gal(b1-4)GlcNAc(b1-3)Gal(b1-4)GlcNAc(b1-3)Gal(b1-4)GlcNAc(b1-2)[Gal(b1-4)GlcNAc(b1-3)Gal(b1-4)GlcNAc(b1-3)Gal(b1-4)GlcNAc(b1-6)]Man(a1-6)[Gal(b1-4)GlcNAc(b1-3)Gal(b1-4)GlcNAc(b1-3)Gal(b1-4)GlcNAc(b1-2)Man(a1-3)]Man(b1-4)GlcNAc(b1-4)[Fuc(a1-6)]GlcNAc
Method in brief: as §1

[26] = molecular target: Gal(b1-4)GlcNAc(b1-3)Gal(b1-4)GlcNAc(b1-3)GalNAc
Method in brief: as §1

[27] = molecular target: Gal(b1-4)GlcNAc(b1-3)Gal(b1-4)GlcNAc(b1-6)[Gal(b1-3)]GalNAc
Method in brief: as §1

Gal(b1-6)Gal = molecular target: Gal(b1-6)Gal
Method in brief: as §1

[28] = molecular target: Gal3S(b1-4)[Fuc(a1-3)]GlcNAc6S
Method in brief: as §1

Gal3S4S(b1-4)GlcNAc = molecular target: Gal3S4S(b1-4)GlcNAc
Method in brief: as §1

B1: SP16664B-bot-474-25-474 (Bacteroides ovatus) (protein)
chain: CEEDIEIGNKIDESSYLASTQLSGLLLDENTNKNSSVIELRNNEYSTNVVFRLSKLPQKGVDVQIAVEESYAAIYNTIHETDFEVFPAANVKIANNGTFVLAPDDKVTPSVKVTLTAFDGMEEDKTYIVPLTVTSSTEGVTFTETSKHMVLLVQDYRNKPNTNKGEDAVQTVLYFEVNDTNPLNALEFLTESGKYFFDHIVLFAANINWDPEKQRVYLANNENVQFLLDNNDKYLQPLRKAGMKIIISILGNHDEAGVAQLSDMGAREFARELAAYCRAYNLDGVAFDDEYSNSPDLSNPWLASPSAYAGSRLMYECKAVMPEKIVSLYNLGNMYSSSLQVIDGIEPGQYCDYAVADYGGAAGPGTGMTLKQCAGMSIELRRGSGNSSESTARSRKEAGYGYYMFFALDPSLYGSQVYRCQSVCKGLYDETLVYPSYYYKKNSTEREAIN
[1]
  glycan array binding signal (z-score): -0.136
[2]
  glycan array binding signal (z-score): -0.535
[3]
  glycan array binding signal (z-score): -0.296
[4]
  glycan array binding signal (z-score): -0.622
[5]
  glycan array binding signal (z-score): 0.635
[6]
  glycan array binding signal (z-score): 1.16
[7]
  glycan array binding signal (z-score): 2.22
Fuc(a1-4)GlcNAc
  glycan array binding signal (z-score): 2.34
Gal(a1-2)Gal
  glycan array binding signal (z-score): 0.194
Gal(a1-3)Gal
  glycan array binding signal (z-score): -0.094
[8]
  glycan array binding signal (z-score): 0.049
[9]
  glycan array binding signal (z-score): 2.23
[10]
  glycan array binding signal (z-score): -0.366
[11]
  glycan array binding signal (z-score): 1.65
Gal(a1-3)GalNAc
  glycan array binding signal (z-score): -0.504
[12]
  glycan array binding signal (z-score): -0.405
[13]
  glycan array binding signal (z-score): 1.04
Gal(b1-3)Gal
  glycan array binding signal (z-score): -0.262
[14]
  glycan array binding signal (z-score): -0.291
[15]
  glycan array binding signal (z-score): 0.525
[16]
  glycan array binding signal (z-score): -0.246
[17]
  glycan array binding signal (z-score): 0.134
[18]
  glycan array binding signal (z-score): -0.21
[19]
  glycan array binding signal (z-score): -0.39
[20]
  glycan array binding signal (z-score): -0.218
[21]
  glycan array binding signal (z-score): -0.433
[22]
  glycan array binding signal (z-score): 1.81
[23]
  glycan array binding signal (z-score): -0.33
[24]
  glycan array binding signal (z-score): 1.88
[25]
  glycan array binding signal (z-score): 2.21
[26]
  glycan array binding signal (z-score): 1.54
[27]
  glycan array binding signal (z-score): 0.334
Gal(b1-6)Gal
  glycan array binding signal (z-score): -0.141
[28]
  glycan array binding signal (z-score): 0.545
Gal3S4S(b1-4)GlcNAc
  glycan array binding signal (z-score): 0.303
